# Experimental data from PubChem BioAssay (Tox21).
# Where “and” joins values, the source holds several entries; their conditions need not be identical. Equal entries are not always repeated. Results filed as inconclusive are left out. A call without a number means that no potency is given here. Calls of active or inactive are those of the source. Calls follow the shape of the dose curve; as a rule, active = well fitted activation curve with a large enough effect in the repeat runs; inconclusive = weak or mixed curves; inactive = no such curve, though single readings can be large or run the other way.
# Test: qHTS assay for small molecules that induce genotoxicity in human embryonic kidney cells expressing luciferase-tagged ATAD5 (AID 651632); also: nearly all actives have a fitted effect of over 15% in size
# Settings: HEK293T ATAD5-luciferase induction, 16 h; series mostly up to 83.3 µM
# Summary of the method: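 Luminescence read-out: after 16 hr compound exposure at 37C, ATAD5-luciferase HEK293T cells received Amplite, 30 min RT, then CCD imaging. A rise in signal marks genotoxic stress.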
# Potency is read from the fitted curve at half-maximal effect.
row,SMILES,Potency
1,Cc1cc(O)c(C(C)(C)C)cc1C(C)(C)C,inactive
2,C=CC(=O)OCCn1c(=O)n(CCOC(=O)C=C)c(=O)n(CCOC(=O)C=C)c1=O,5.45 µM (active)
3,CCCCCCCCCCn1cc[n+](CCCCCCCCCC)c1C,inactive
4,O=C(Nc1ccc(Oc2ccc(Cl)cc2)c(Cl)c1)c1cc(I)cc(I)c1O,inactive
5,CCCN(CCC)C(=O)C(CCC(=O)OCCCN1CCN(CCOC(=O)Cc2c(C)n(C(=O)c3ccc(Cl)cc3)c3ccc(OC)cc23)CC1)NC(=O)c1ccccc1 (stereo not drawn),inactive
6,CN1CCN(CCC(=O)N2c3ccccc3Sc3ccc(C(F)(F)F)cc32)CC1,inactive
7,Oc1ccc(Cl)cc1Sc1cc(Cl)ccc1O,inactive
8,CCCCN1CCCC[C@H]1C(=O)Nc1c(C)cccc1C,inactive
9,CCCC/C=C/CCCCO,inactive
10,O=C(OCC(COC(=O)c1ccccc1)(COC(=O)c1ccccc1)COC(=O)c1ccccc1)c1ccccc1,inactive
11,O=S1(=O)CC(Cl)(Cl)C(Cl)(Cl)C1,4.86 µM (active)
12,N#CSc1ccc(N)c([N+](=O)[O-])c1,inactive
13,C=C(C)C(=O)OCC[N+](C)(C)C,inactive
14,CC1=NC(C)OC1C (stereo not drawn),inactive
15,COCCCC/C(=N\OCCN)c1ccc(C(F)(F)F)cc1,inactive
16,Cc1ccc(-n2nc(C(C)(C)C)cc2NC(=O)Nc2ccc(OCCN3CCOCC3)c3ccccc23)cc1,inactive
17,CCCCCCCC[N+](CCCCCCCC)(CCCCCCCC)CCCCCCCC,inactive
18,CCCCCCOC(=O)c1ccc(O)cc1,21.7 µM (active) and 19.3 µM (active)
